Data reported in PubChem BioAssay AID720697 (Broad Institute, 2013).
Entries with a potency or affinity are not part of this list. Records with an inconclusive call do not appear. Active and inactive are the calls of the source.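 The calls were made as follows: active = signal loss with fitted half-maximal concentration at or below twice the top valid tested dose in every test run; inconclusive = runs disagree, flat 30 to 70% signal loss, or poor fit; inactive = all runs flat, opposite direction, or potency beyond limit.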

Test: HEK293T cytotoxicity, dose response, cytotoxicity control for miR-122 modulator project, cell-based, inhibitor set, cherry-pick, set 2 (AID 720697);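 also: 0% = median of neutral control wells and -100% = MG132 positive control wells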

SMILES	outcome	activity change, negative = cytotoxicity
COc1ccccc1-c1ccc2c(c1)O[C@@H](CN(C)S(=O)(=O)c1ccc(F)cc1)[C@@H](C)CN([C@@H](C)CO)S2(=O)=O	inactive	–
CN1C(=O)c2cc(NC(=O)c3cccc(F)c3)ccc2OC[C@H]2O[C@@H](CC(=O)NC3CCC3)CC[C@H]21	inactive	–
O=C(Nc1nc(-c2cc3ccccc3o2)cs1)c1ccc(S(=O)(=O)N2CCCC2)cc1	inactive	–
CCN(C[C@@H]1[C@@H](c2ccccc2)[C@@H](CO)N1C(=O)COC)S(C)(=O)=O	inactive	–
CC(=O)c1cccc(S(=O)(=O)NCC2CCCCC2)c1	inactive	–
COc1ccc(-c2c(C)nn3c(N)c(-c4ccccc4)cnc23)cc1OC	inactive	–
CCc1ccccc1NC(=O)CN(C)C(=O)Cn1ncc(Cl)c(Cl)c1=O	–	-65.2% [at 6 µM] (inactive)
CC(C)Oc1ccc(CNCCC2(C(C)C)CCOC(C)(C)C2)cc1 (stereo unspecified)	inactive	–
CCCNC(=O)Nc1ccc2c(c1)OC[C@H](C)N(CCC)C[C@H](C)[C@H](OC)CN(C)C2=O	inactive	–
COC(=O)c1c(N)nc(C)n1-c1ccc(OC)cc1	inactive	–
COCCNC(=O)C[C@@H]1CC[C@@H]2[C@H](COc3ccc(NS(=O)(=O)c4ccc(Cl)cc4)cc3C(=O)N2C)O1	inactive	–
CN[C@H]1C[C@H]2c3[nH]c4ccc(-c5ccc(OC)cc5)cc4c3CCN2C(=O)[C@H]1[C@H](C)O	inactive	–
CNC(=O)C[C@H]1CC[C@@H]2[C@H](COc3ccc(NC(=O)c4ccc(OC)cc4)cc3C(=O)N2C)O1	inactive	–
NC(=O)c1cn(-c2ccccc2)nc1-c1cc2ccccc2oc1=O	inactive	–
C/C=C/c1ccc([C@H]2[C@H](CO)N[C@@H]2CN(CC)C(=O)c2cccnc2)cc1	inactive	–
Cc1ccnc(Nc2nc(-c3c(C)nc4sccn34)cs2)c1	inactive	–
Cc1ccc(S(=O)(=O)Nc2ccc3c(c2)C(=O)N(C)[C@@H]2CC[C@H](CC(=O)NCCc4ccncc4)O[C@@H]2CO3)cc1	inactive	–
COc1ccc2[nH]c(=O)c(COC(=O)c3ccco3)cc2c1	inactive	–
Cc1ccc(-c2noc(CCC(=O)Nc3ccccc3C)n2)cc1	inactive	–
CC(=O)Nc1ccc2c(c1)C(=O)N(C)[C@H]1CC[C@@H](CC(=O)NCc3ccc4c(c3)OCO4)O[C@@H]1CO2	inactive	–
O=C(c1ccccc1)N1C[C@H]2[C@@H](c3ccccc31)[C@@H](CO)N2C(=O)CN1CCOCC1	inactive	–
COc1ccc(CCNC(=O)c2c(C)cc(=O)oc2C)cc1OC	inactive	–
O=C(NC[C@H]1N[C@H](CO)[C@@H]1c1ccc(-c2ccccc2F)cc1)c1ccccc1	inactive	–
CO[C@H]1CN(C)C(=O)c2cc(NC(C)=O)ccc2OC[C@@H](C)N(C(=O)CC2CC2)C[C@H]1C	inactive	–
COc1ccc(C#Cc2ccc3c(c2)O[C@@H](CN(C)C(=O)CN2CCOCC2)[C@@H](C)CN([C@H](C)CO)S3(=O)=O)cc1	inactive	–
Cc1cnc(NC(=O)c2cc3c(C)nn(-c4ccccc4)c3s2)s1	inactive	–
